Our source for the INHIBITION values is ChEMBL document CHEMBL4513216, “Probing the Open Global Health Chemical Diversity Library for Multistage-Active Starting Points for Next-Generation Antimalarials” (ACS Infect Dis, 2020).

Each structure is given as a SMILES string. In all, about 69,000 compounds went through this assay and about 8,600 (12%) showed an effect of 50% or more. What follows is part of a selection rich in strong results, with near analogues and random picks from the rest.

This test concerns Plasmodium berghei. In words: Screen against P. berghei liver stage (PbLuc), transformed with Luciferase, at 10uM. In kind it is functional, HepG2. As to conditions: tested at 10 uM.
Turning to `Cc1ccc(NC(=O)c2nc3c(s2)CCCN3C(C)C)cn1`, the INHIBITION is listed as 63.5%.

In the case of `CN(CCc1ccccc1)C(=O)c1cccnc1OCC(F)(F)F`, the INHIBITION stood at 45.1%.

Turning to `Cc1ccc2nc(CN(C)Cc3[nH]nc4c3CCC4)[nH]c2c1C`, the INHIBITION was -59.5%.

As for `CCn1ncc(CNC(=O)c2cn(CCC3CCCCN3)nn2)c1C` (centres undefined), the INHIBITION is 83.8%.

Regarding `Cc1nccn1CCC(=O)N1CCC2(CCC(=O)N(CC3CC3)C2)CC1`, the INHIBITION is 42.5%.

Consider `Cc1nc(N2C[C@@H](CN3CCCCC3)[C@@H](CO)C2)c2sccc2n1`, for which the INHIBITION is given as 46.4%.

As for `CCS(=O)(=O)N1CCc2ccc(NC(=O)Nc3ccc(F)cc3F)cc21`, the INHIBITION is listed as 72.6%.

Turning to `Cc1nc(C2CCCN(C(=O)c3cc4c(s3)CCCC4)C2)no1` (centres undefined), the INHIBITION turned out to be 11.2%.

As for `Cc1cncc(C(=O)N2CCC3(CC2)NC(=O)CC3c2ccccc2)c1` (centres undefined), the INHIBITION is listed as -3.88%.

As for `CS(=O)(=O)N1CCC(C(=O)NC(Cc2ccsc2)c2nccs2)CC1` (centres undefined), the INHIBITION amounted to 38.1%.

Take `CCNc1cc2c(nn1)CCN(C(=O)c1cc3nc(C)ccc3o1)C2`: the INHIBITION is 35.3%.

Take `CN(C)C(=O)N1CC2(CCN(CC3CC3)CC2)c2cc(F)ccc21`: the INHIBITION was found to be -13.4%.

On to `C1=C(c2c[nH]c3ncccc23)CCN(Cc2nnc(C3CC3)o2)C1`, for which the INHIBITION amounted to 71.4%.

With `CCCS(=O)(=O)c1ccc(N2CCC(Cc3ccccc3)CC2)nn1`, the INHIBITION was found to be 23.7%.

For the compound `CCCc1noc(CN2CCC(C(=O)Nc3cnn(CC)c3)CC2)n1`, the INHIBITION worked out at 22.3%.

As for `COCCCNC(=O)c1c(-n2cnnn2)sc2c1CCC2`, the INHIBITION was 30.8%.

For `CN(Cc1nnc(C2CC2)n1C)C1CCN(CCc2ccncc2)C1` (centres undefined), the INHIBITION was -11.2%.

Take `Cc1nccn1C1CCCN(C(=O)CCNc2ncccn2)C1` (centres undefined): the INHIBITION is given as 5.03%.

Turning to `Cc1nccn1C1CCCN(C(=O)c2ccc3c(c2)CCC3)C1` (centres undefined), the INHIBITION is -0.96%.

Turning to `CC/C=C(\C)CN1CCC(CNC(=O)c2ccnc(N)c2)C1` (centres undefined), the INHIBITION is -5.8%.

For the compound `O=C(N1CCOCC1)N1CCCC(c2ncncc2-c2ccncc2)C1` (centres undefined), the INHIBITION was 5.11%.

In the case of `Cc1nnc2ccc(N3CCC4(CCOC4)C3)nn12` (centres undefined), the INHIBITION was 9%.

Turning to `Cc1n[nH]c(C)c1-c1cc(-c2ccc[nH]2)nc(N)c1C#N`, the INHIBITION is 7.22%.

On to `COC(=O)c1ccc(N(C(=O)c2cscn2)C(C)C)c(C)c1`, for which the INHIBITION is given as 27%.

As for `CNc1cc2c(nn1)CCN(C(=O)c1cccc3c1OCO3)C2`, the INHIBITION is recorded as -13.3%.

Turning to `CC[C@H]1CN(C(=O)CCn2c(C)cccc2=O)CC[C@@]1(C)O`, the INHIBITION was -22.7%.

For `O=c1n(CCNCc2ccc(-c3ccccc3)cc2)nc2ccccn12`, the INHIBITION was found to be 35.7%.

Take `Cc1cc(C(=O)N2CC[C@@H](N(C)C)[C@@H]2Cc2ccccc2)no1`: the INHIBITION is on record as -2.35%.

Take `O=C(c1cc(=O)[nH]c(=O)[nH]1)N1CCCC(CO)(CC2CC2)C1` (centres undefined): the INHIBITION turned out to be 47.6%.

For the compound `COc1ccccc1C(=O)N1CCNCC1C(N)=O` (centres undefined), the INHIBITION is 9.2%.

Regarding `Cc1noc(C)c1CCC(=O)N1CCCN(Cc2cccs2)CC1`, the INHIBITION worked out at 52%.

As for `CC(Cn1cccn1)NC(=O)N(C)Cc1cnn(C)c1` (centres undefined), the INHIBITION amounted to 22.6%.

Consider `CNS(=O)(=O)CC(=O)NCc1cc2c(s1)CCC(C)(C)C2`, for which the INHIBITION was determined as -19.3%.

`CN(C)C1CCCN(C(=O)c2ccc3sc4c(c3c2)CCNC4=O)CC1` (centres undefined): the INHIBITION is reported as 60.3%.

Consider `Cc1cccc(C)c1NC(=O)c1cc(S(N)(=O)=O)c(C)o1`, for which the INHIBITION is 52.7%.

`Cc1ccc(S(=O)(=O)NC(=O)CCC(F)(F)F)cc1N(C)C`: the INHIBITION amounted to 13.139%.

Turning to `Cc1nc[nH]c1-c1nccn1-c1cccc(CN2CCCC2)c1`, the INHIBITION is reported as 53%.

Consider `CC(C)(C(=O)N1CCCC(OCc2cccnc2)C1)n1cccc1` (centres undefined), for which the INHIBITION worked out at 23.1%.

As for `Cc1nn2cnnc2c(C)c1CCC(=O)Nc1nnc(C2CC2)s1`, the INHIBITION is -31.1%.

As to `Cc1cc(C)nc(Nc2cncc(C3CCCN(S(C)(=O)=O)C3)n2)n1` (centres undefined), the INHIBITION amounted to 29.2%.

Regarding `CC(CNS(N)(=O)=O)Oc1cccc(Cl)c1` (centres undefined), the INHIBITION is 14.9%.

For the compound `O=C1CCOC[C@]2(CN(Cc3ccccc3)C[C@H]2c2ccccc2F)N1`, the INHIBITION worked out at 23.9%.

Turning to `Cc1nccn1[C@@H]1CC[C@@H](NC(=O)CCOc2ccccc2)[C@H]1O`, the INHIBITION is listed as 21.7%.

As to `COCC(=O)N1C[C@H]2CCC[C@@]2(COC)C1`, the INHIBITION is given as 85.2%.

In the case of `Cc1cc(C(=O)N2CC[C@@H]3CO[C@@H](CN4CCCC4)[C@@H]3C2)no1`, the INHIBITION is recorded as 23.3%.

Turning to `CCn1cc2[nH]c(OC)c(CNC(=O)C3CCS(=O)(=O)CC3)cc-2c1=O`, the INHIBITION stood at -21.8%.

As to `O=C(NCC(=O)N1CCCCC1)c1ccoc1`, the INHIBITION amounted to 17.3%.

Consider `CCn1cc(CN(C)S(=O)(=O)c2ccc(C)c(C)c2)cn1`, for which the INHIBITION is given as 10.1%.

Regarding `CCN1C(=O)CCCC12CCCN(C(=O)c1ccoc1C)C2` (centres undefined), the INHIBITION is listed as 32.1%.

In the case of `CC(C)n1cnnc1SCCN(C)c1ccccc1`, the INHIBITION was determined as -34.8%.

Take `CC(C)C(C(=O)N1CCC2(CC1)CN(C)C(=O)O2)c1ccccc1` (centres undefined): the INHIBITION came to 56.3%.

For the compound `CC(C)n1ccnc1C1CCN(c2nccc(C(F)(F)F)n2)CC1`, the INHIBITION is given as 11.5%.

On to `Cc1noc(C)c1CN1C[C@H](C)[C@]2(CCN(Cc3cccnc3)C2=O)C1`, for which the INHIBITION was determined as 13.7%.

Turning to `CCN(Cc1ccc2c(c1)OCCO2)C(=O)c1ccc(C)[nH]c1=O`, the INHIBITION is on record as -4.43%.
